Source: PubChem BioAssay (Tox21)
Results filed as inconclusive are left out. The source made the active and inactive calls. Unless noted, calls come from the whole dose curve; as a rule, active = well fitted curve in the direction sought with a large enough effect in the repeat runs; inconclusive = weak or mixed curves; inactive = no such curve, though single readings can be large; an effect the other way counts as inactive or inconclusive.

Experiments:
[1] = molecular target: Retinoic acid receptor RXR-alpha (Homo sapiens) (UniProt P19793); assay: qHTS assay to identify small molecule agonists of the RXR signaling pathway (AID 1159527; calls by dose curve; note: nearly all actives have a fitted effect of over 35% in size; note: potency is the fitted concentration of half-maximal effect)
Method in brief: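 16 hr incubation of compound-treated RXR-alpha-UAS-bla HEK 293T cells (2% charcoal-stripped FBS, 37 C) preceded a 2 hr room-temperature LiveBLAzer FRET substrate step and blue/green fluorescence measurement.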

[2] = qHTS assay to identify small molecule agonists of the RXR signaling pathway - cell viability counter screen (AID 1159529);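 note: HEK 293T cells carrying an RXR-alpha UAS beta-lactamase reporter; series mostly up to about 77 µM; nearly all actives have a fitted effect of over 50% in size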
Method in brief: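 In this parallel viability measure, GeneBLAzer RXR-alpha HEK 293T cells (2% charcoal-stripped FBS) were given a 5 hr preincubation, treated with compounds 16 hr at 37 C, and read by CellTiter-Glo luminescence.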

[3] = qHTS assay to identify small molecule antagonists of the retinoid acid receptor (RAR) signaling pathway - cell viability counter screen (AID 1159551); note: nearly all actives have a fitted effect of over 35% in size
Method in brief: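 Cells (C3RL4) are plated, incubated overnight, dosed with compound in DMSO, then given retinol at 1 uM final. After 6 h at 37 C, CellTiter-Glo is added and luminescence read following 30 min at room temperature.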

[4] = qHTS assay to identify small molecule antagonists of the estrogen related receptor (ERR) signaling pathway from Tox21 library - cell viability counter screen (AID 1224834); note: nearly all actives have a fitted effect of over 30% in size
Method in brief: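 ERR cells, 2,000/well; 6 h settle at 37 C/5% CO2; pin-tool compound transfer in DMSO; 17.5 h at 37 C; CellTiter-Fluor, 30 min; fluorescence intensity.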

[5] = qHTS assay to identify small molecule agonists of the constitutive androstane receptor (CAR) signaling pathway - cell viability counter screen (AID 1224836); note: series mostly up to about 92 µM; nearly all actives have a fitted effect of over 45% in size
Method in brief: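 Using CellTiter-Fluor, viability of HepG2 cells harbouring hCAR and CYP2B6-2.2kb was measured following 23 h incubation with a 15-concentration compound series plus PK11195 (0.75 uM final).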

[6] = qHTS assay to identify small molecule antagonists of the constitutive androstane receptor (CAR) signaling pathway - cell viability counter screen (AID 1224837); note: series mostly up to about 92 µM; nearly all actives have a fitted effect of over 45% in size
Method in brief: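 Viability was measured with CellTiter-Fluor in a HepG2 line carrying stably transfected hCAR and a CYP2B6-2.2kb construct. Cells were exposed for 23 hr at 37 C to 15 compound concentrations with 50 nM CITCO as agonist.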

[7] = molecular target: Nuclear receptor subfamily 1 group I member 3 (Homo sapiens) (UniProt Q14994); assay: qHTS assay to identify small molecule antagonists of the constitutive androstane receptor (CAR) signaling pathway (AID 1224838);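 note: HepG2 cells stably expressing hCAR with CYP2B6 luciferase reporter stimulated by CITCO; nearly all actives have a fitted effect of over 40% in size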
Method in brief: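 Antagonist mode used CITCO at a final 50 nM to activate CAR in human hepatoma HepG2 cells carrying stable hCAR and a 2.2 kb CYP2B6 promoter-luciferase construct. Compounds were tested at 15 concentrations over 24 h, with luminescence as the end point.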

[8] = molecular target: Nuclear receptor subfamily 1 group I member 3 (Homo sapiens) (UniProt Q14994); assay: qHTS assay to identify small molecule agonists of the constitutive androstane receptor (CAR) signaling pathway (AID 1224839); note: series mostly up to about 92 µM; nearly all actives have a fitted effect of over 15% in size
Method in brief: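 Double-stable HepG2 cells (hCAR, CYP2B6-2.2kb) seeded 4 h before compound addition. Exposure 24 h with 0.75 uM PK11195 final. Luciferase detected by ONE-Glo.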

[9] = qHTS assay to identify small molecule antagonists of the estrogen related receptor signaling pathway with the pleiotropic PPARgamma coactivator (PGC) from Tox21 10K library - cell viability counter screen (AID 1224840; active = well fitted cell-killing curve with a large enough effect in the repeat runs, not every such curve was filed as active; note: nearly all actives have a fitted effect of over 40% in size)
Method in brief: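 Multiplexed viability counter screen in the PGC/ERR cell line: cells treated with DMSO-dissolved compounds for 17.5 hours at 37 C, then viability measured as CellTiter-Fluor fluorescence.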

[10] = qHTS assay to identify small molecule antagonists of the estrogen related receptor signaling pathway with the pleiotropic PPARgamma coactivator (PGC) from Tox21 10K library (AID 1224841; call rule not given here; note: series mostly up to about 92 µM; actives are mostly falling curves and most rising ones were filed inactive; nearly all actives have a fitted effect of over 50% in size)
Method in brief: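 Steps: plate 2,000 PGC/ERR cells per well; incubate 6 h at 37 C with 5% CO2; transfer compounds from DMSO stocks by pin tool; incubate 18 h at 37 C; add One-Glo; measure luminescence 30 min later.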

[11] = qHTS assay to identify small molecule agonists of the estrogen related receptor signaling pathway with the pleiotropic PPARgamma coactivator (PGC) from Tox21 10K library (AID 1224842); note: nearly all actives have a fitted effect of over 15% in size
Method in brief: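 PGC/ERR reporter cells (NTP line) were seeded 2,000 per well, rested 6 h at 37 C/5% CO2, then pin-dosed with compounds in DMSO for 18 h at 37 C; luciferase read by One-Glo luminescence after 30 min at room temperature.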

[12] = qHTS assay to identify small molecule agonists of the hypoxia (HIF-1) signaling pathway - cell viability counter screen (AID 1224844; calls by dose curve; note: nearly all actives have a fitted effect of over 50% in size)
Method in brief: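 Cytotoxicity was measured in parallel with the HRE-driven beta-lactamase readout: after 17 hrs of compound exposure at 37C, HRE-bla ME-180 cells received CellTiter-Glo and luminescence was recorded 30 min later.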

[13] = qHTS assay to identify small molecule agonists of H2AX (AID 1224845; active = well fitted activation curve with a large enough effect in the signal ratio in the repeat runs, not every such curve was filed as active; the % refers to the signal ratio)
Method in brief: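 Wild-type CHO-K1 cells plated overnight, then exposed 3 hr at 37C to compounds at 15 concentrations (0.76% DMSO). Lysed, then HTRF anti-pH2AX(S139)-cryptate/anti-H2AX-d2 detection after 24 hr at room temperature; emissions 665 and 620 nm.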

[14] = molecular target: Luciferin 4-monooxygenase (Photinus pyralis) (UniProt P08659); assay: qHTS assay to identify small molecule inhibitors of firefly luciferase (AID 1224835); note: series mostly up to about 120 µM; nearly all actives have a fitted effect of over 25% in size
Method in brief: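 Quantitative HTS format; KM concentrations of both substrates. Purified P. pyralis FLuc activity quantified from luminescence images.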

[15] = molecular target: Thyrotropin receptor (Homo sapiens) (UniProt P16473); assay: qHTS assay to identify small molecule agonists of the thyroid stimulating hormone receptor (TSHR) signaling pathway (AID 1224843; calls by dose curve; note: nearly all actives have a fitted effect of over 45% in size)
Method in brief: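 Compounds are titrated over 15 concentrations, in triplicate, onto TSHR-HEK293 cells seeded at 800/well. Plates sit 30 min at room temperature before cAMP-d2 and anti-cAMP cryptate are added; signal is read after a further hour.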

[16] = qHTS assay to identify small molecule antagonists of the retinoic acid receptor (RAR) signaling pathway (AID 1159552; note: nearly all actives have a fitted effect of over 50% in size)
Method in brief: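 C3RL4 RARE-luc cells, overnight plating; retinol 1 uM final added right after compound; 6 hr 37 C; luciferase read at 30 min RT.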

[17] = qHTS assay to identify small molecule agonists of the retinoic acid receptor (RAR) signaling pathway (AID 1159553)
Method in brief: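 Seed C3RL4 reporter cells at 1,000 per well and incubate overnight at 37 C. Add compounds in DMSO, incubate 6 hr. Add luciferase reagent, wait 30 min at room temperature, read luminescence.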
% is set by controls: 0 for no effect and ±100 for the full control effect.

Nuclear receptor subfamily 1 group I member 3 (Homo sapiens), sequence (Q14994 whole entry, looked up): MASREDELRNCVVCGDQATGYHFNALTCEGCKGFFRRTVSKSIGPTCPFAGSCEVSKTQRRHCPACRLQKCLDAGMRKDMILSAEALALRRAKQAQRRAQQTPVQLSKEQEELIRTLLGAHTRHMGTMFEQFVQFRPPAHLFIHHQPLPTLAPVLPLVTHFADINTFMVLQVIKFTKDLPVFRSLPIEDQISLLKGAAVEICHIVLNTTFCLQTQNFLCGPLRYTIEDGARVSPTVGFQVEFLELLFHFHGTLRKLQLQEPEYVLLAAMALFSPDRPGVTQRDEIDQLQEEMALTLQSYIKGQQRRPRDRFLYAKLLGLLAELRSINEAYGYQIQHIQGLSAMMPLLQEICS
Luciferin 4-monooxygenase (Photinus pyralis), sequence (P08659 whole entry, looked up): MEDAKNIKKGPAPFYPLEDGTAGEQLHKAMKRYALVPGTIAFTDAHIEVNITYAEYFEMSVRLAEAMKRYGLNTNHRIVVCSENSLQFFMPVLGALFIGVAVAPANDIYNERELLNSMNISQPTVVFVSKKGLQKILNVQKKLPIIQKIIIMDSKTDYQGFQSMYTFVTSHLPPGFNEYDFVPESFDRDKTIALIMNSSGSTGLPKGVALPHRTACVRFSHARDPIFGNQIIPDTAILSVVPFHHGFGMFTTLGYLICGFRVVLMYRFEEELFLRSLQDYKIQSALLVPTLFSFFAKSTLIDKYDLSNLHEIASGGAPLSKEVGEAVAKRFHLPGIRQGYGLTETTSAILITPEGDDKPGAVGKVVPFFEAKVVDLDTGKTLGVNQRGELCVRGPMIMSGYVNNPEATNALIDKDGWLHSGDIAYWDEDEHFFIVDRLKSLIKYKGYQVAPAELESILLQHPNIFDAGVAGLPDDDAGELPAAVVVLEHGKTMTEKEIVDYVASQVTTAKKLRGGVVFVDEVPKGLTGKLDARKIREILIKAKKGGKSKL
Thyrotropin receptor (Homo sapiens), sequence (P16473 whole entry, looked up): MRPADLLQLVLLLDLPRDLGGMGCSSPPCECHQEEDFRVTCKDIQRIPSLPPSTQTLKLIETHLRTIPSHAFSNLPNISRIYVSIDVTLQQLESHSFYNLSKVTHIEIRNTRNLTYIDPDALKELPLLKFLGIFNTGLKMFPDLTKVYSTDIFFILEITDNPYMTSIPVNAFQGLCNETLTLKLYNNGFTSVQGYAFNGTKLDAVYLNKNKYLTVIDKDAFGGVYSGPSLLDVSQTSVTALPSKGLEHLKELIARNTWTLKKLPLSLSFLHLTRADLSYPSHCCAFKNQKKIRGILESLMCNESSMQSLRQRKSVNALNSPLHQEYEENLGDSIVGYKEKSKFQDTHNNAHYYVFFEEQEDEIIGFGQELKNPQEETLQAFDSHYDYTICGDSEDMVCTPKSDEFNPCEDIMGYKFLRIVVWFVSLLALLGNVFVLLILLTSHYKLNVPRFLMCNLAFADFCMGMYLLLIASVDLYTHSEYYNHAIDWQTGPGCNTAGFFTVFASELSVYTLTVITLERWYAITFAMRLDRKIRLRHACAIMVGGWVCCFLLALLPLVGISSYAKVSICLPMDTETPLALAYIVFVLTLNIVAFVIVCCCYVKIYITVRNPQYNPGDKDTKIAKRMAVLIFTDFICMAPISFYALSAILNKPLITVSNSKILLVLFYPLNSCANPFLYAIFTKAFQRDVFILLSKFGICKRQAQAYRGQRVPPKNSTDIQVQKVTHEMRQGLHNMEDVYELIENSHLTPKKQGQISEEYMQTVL
Retinoic acid receptor RXR-alpha (Homo sapiens), sequence (P19793 whole entry, looked up): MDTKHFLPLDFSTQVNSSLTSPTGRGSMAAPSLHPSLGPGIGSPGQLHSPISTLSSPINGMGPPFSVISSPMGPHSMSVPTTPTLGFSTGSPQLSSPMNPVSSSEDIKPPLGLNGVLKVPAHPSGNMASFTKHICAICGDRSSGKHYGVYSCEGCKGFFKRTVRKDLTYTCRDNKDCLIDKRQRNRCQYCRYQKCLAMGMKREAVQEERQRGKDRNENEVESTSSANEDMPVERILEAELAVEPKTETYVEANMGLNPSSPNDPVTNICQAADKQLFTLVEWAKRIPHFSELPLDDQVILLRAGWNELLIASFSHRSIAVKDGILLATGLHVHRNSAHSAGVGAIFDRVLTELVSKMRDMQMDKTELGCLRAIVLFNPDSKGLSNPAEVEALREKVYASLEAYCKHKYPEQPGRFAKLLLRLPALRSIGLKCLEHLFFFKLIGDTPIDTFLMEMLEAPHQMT

C[Si](C)=O
inactive: activation [1] 8.36% [at 6.98 µM] | activity change, negative = cytotoxicity [2] 0.062% [at 6.97 µM] | activity change, negative = cytotoxicity [3] 3.8% [at 8.39 µM] | viability change, negative = cytotoxic [4] 2.07% [at 8.39 µM] | viability change, negative = cytotoxic [5] 2.34% [at 8.39 µM] | activity change, negative = cytotoxicity [6] 1.39% [at 8.39 µM] | activity, negative = inhibition [7] -3.72% [at 8.39 µM] | activation [8] -0.11% [at 8.39 µM] | viability change, negative = cytotoxic [9] 10.2% [at 8.39 µM] | activity, negative = inhibition [10] -4.65% [at 8.39 µM] | activation [11] -1.46% [at 8.39 µM] | activity change, negative = cytotoxicity [12] 3.37% [at 6.97 µM] | activation (H2AX phosphorylation) [13] -1.6% [at 14 µM]

CC(=O)c1sc(C)nc1C
inactive: Potency [1] | outcome [2] | outcome [3] | Potency [4] | Potency [14] | Potency [5] | Potency [6] | outcome [7] | Potency [10] | outcome [11] | Potency [15] | outcome [13]

CC(C)(C)c1nnc(NS(=O)(=O)c2ccc(N)cc2)s1
inactive: Potency [1] | outcome [2] | outcome [3] | Potency [14] | Potency [5] | Potency [6] | outcome [7] | Potency [8] | outcome [9] | Potency [15] | outcome [12] | outcome [13]

c1ccc2nccnc2c1
inactive: Potency [1] | outcome [2] | outcome [3] | Potency [14] | Potency [5] | Potency [6] | outcome [7] | Potency [8] | outcome [9] | Potency [15] | outcome [12] | outcome [13]

On1nnc2ccccc21
inactive: outcome [2] | outcome [3] | Potency [4] | Potency [5] | Potency [6] | outcome [7] | Potency [8] | outcome [9] | Potency [10] | outcome [11] | Potency [15] | outcome [13]
active: Potency [1] 4.9 µM

O=C(CCNNC(=O)c1ccncc1)NCc1ccccc1
inactive: Potency [1] | outcome [2] | outcome [3] | Potency [14] | Potency [5] | Potency [6] | outcome [7] | Potency [8] | Potency [15] | outcome [12] | outcome [13]

COc1cc(C(=S)N2CCOCC2)cc(OC)c1OC
inactive: Potency [1] | outcome [2] | outcome [3] | Potency [14] | Potency [5] | Potency [6] | outcome [7] | Potency [8] | outcome [9] | Potency [10] | outcome [11] | Potency [15] | outcome [12] | outcome [13]

BrCc1cccc(Oc2ccccc2)c1
inactive: Potency [1] | outcome [2] | outcome [16] | Potency [17] | Potency [4] | Potency [5] | Potency [6] | outcome [7] | outcome [9] | Potency [10] | outcome [11] | Potency [15] | outcome [12] | outcome [13]

CC(C)CC(=O)O
active: Potency [1] 10.7 µM
inactive: outcome [2] | outcome [3] | Potency [4] | Potency [5] | Potency [6] | outcome [9] | outcome [11] | Potency [15] | outcome [13]

CN(CCOc1ccc(NS(C)(=O)=O)cc1)CCc1ccc(NS(C)(=O)=O)cc1
inactive: Potency [1] | outcome [2] | outcome [3] | Potency [4] | Potency [14] | Potency [5] | Potency [6] | Potency [15] | outcome [12] | outcome [13]

Cc1ccccc1OCC(O)CO (centres undefined)
inactive: Potency [1] | outcome [2] | outcome [3] | Potency [4] | Potency [5] | Potency [6] | outcome [7] | Potency [8] | Potency [10] | outcome [11] | Potency [15] | outcome [12] | outcome [13]

CCCCCCCCOS(=O)(=O)O
inactive: Potency [1] | outcome [2] | outcome [3] | Potency [4] | Potency [14] | Potency [5] | Potency [6] | outcome [7] | outcome [9] | Potency [10] | outcome [11] | Potency [15] | outcome [13]

CCCN1C[C@H](CSC)C[C@@H]2c3cccc4[nH]cc(c34)C[C@H]21
inactive: Potency [1] | outcome [2] | outcome [3] | Potency [14] | Potency [5] | Potency [6] | Potency [15] | outcome [12]

COc1nccnc1NS(=O)(=O)c1ccc(N)cc1
inactive: Potency [1] | outcome [2] | outcome [3] | Potency [4] | Potency [14] | Potency [5] | Potency [6] | outcome [7] | outcome [9] | Potency [10] | outcome [11] | outcome [12] | outcome [13]

CCC(CC)CO
inactive: Potency [1] | outcome [2] | outcome [3] | Potency [4] | Potency [14] | Potency [5] | Potency [6] | outcome [7] | outcome [9] | Potency [15] | outcome [12] | outcome [13]

COc1cc2c(cc1OC)[C@@H]1CC(=O)[C@@H](CC(C)C)CN1CC2
inactive: Potency [1] | outcome [2] | outcome [3] | Potency [4] | Potency [14] | Potency [5] | Potency [6] | outcome [7] | outcome [9] | Potency [15] | outcome [13]

Cc1cc(C(C)(C)C)c(O)c(C)c1CC1=NCCN1
inactive: Potency [1] | outcome [2] | outcome [3] | Potency [14] | Potency [5] | Potency [6] | outcome [7] | Potency [8] | outcome [9] | Potency [15] | outcome [12] | outcome [13]

O=S(O)(O)=S
inactive: activation [1] 4.57% [at 6.98 µM] | activity change, negative = cytotoxicity [2] 0.418% [at 6.97 µM] | activity change, negative = cytotoxicity [3] 0.445% [at 8.39 µM] | activity change, negative = inhibition [14] 1.12% [at 10.5 µM] | viability change, negative = cytotoxic [5] 1.44% [at 8.39 µM] | activity change, negative = cytotoxicity [6] 0.559% [at 8.39 µM] | activity, negative = inhibition [7] -2.22% [at 8.39 µM] | viability change, negative = cytotoxic [9] 0.0211% [at 8.39 µM] | activation [11] -0.09% [at 8.39 µM] | activation [15] 8.08% [at 8.39 µM] | activation (H2AX phosphorylation) [13] 2.44% [at 14 µM]
